Screens deposited in PubChem BioAssay by National Center for Advancing Translational Sciences (NCATS).
WRN helicase inh: WRN helicase (human) inhibition; Q14191; WRN helicase unwinding, fluorescent forked duplex, kinetic; Potency, µM (titrated, usually from 114 µM), for the others: at the top dose activity change, negative = inhibition, usual class: inhibitors; 360,000 tested, 0.46% active; note: % is set by controls: 0 for no effect and ±100 for the full control effect; nearly all actives have a fitted effect of over 55% in size
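Kinetic red-fluorescence monitoring (525/598 nm) tracks WRN helicase activity after 100 nM fluorophore-quencher forked duplex and 2 mM ATP are added to 20 nM enzyme pretreated 15 min at room temperature with compound.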
FEN1 inh: inhibitors of human flap endonuclease 1 | 390,000 tested, 0.35% active | Potency, µM (highest dose often 114 µM), for inactives: top-dose activity change, negative = inhibition, actives largely listed as inhibitors | AID 588795 | P39748 | Recombinant FEN1 flap cleavage, fluorescence, 15 min; note: % is set by controls: 0 for no effect and ±100 for the full control effect; nearly all actives have a fitted effect of over 65% in size
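With each library titrated from low to high concentration, compounds met 10 nM FEN1 for 15 min at room temperature before 50 nM substrate was added; readings at 0 and 15 min fed four-parameter Hill curve fits.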
Pol eta inh: DNA polymerase eta (human) inhibition | Potency, µM (top dose mostly 114 µM), without a hit: at the highest dose activity change, negative = inhibition, actives largely listed as inhibitors | recombinant Pol eta, fluorescent DNA replication assay | 390,000 tested, 1.2% active | Q9Y253 | AID 588591; note: % is set by controls: 0 for no effect and ±100 for the full control effect
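Fluorescent replication assay: 50 nM final substrate added after a 15 min room-temperature compound preincubation with 10 nM enzyme. Signal taken at 0 min and again at 10 min.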
Pol kappa inh: blocks human DNA polymerase kappa activity; Q9UBT6; purified Pol kappa, fluorescent DNA synthesis assay, 10 min; Potency, µM (top dose mostly 107 µM), for inactives: top-dose activity, negative = inhibition, actives largely listed as inhibitors; 400,000 tested, 0.53% active; AID 588579; note: % is set by controls: 0 for no effect and ±100 for the full control effect
Target sequence (Q9UBT6 whole entry, looked up): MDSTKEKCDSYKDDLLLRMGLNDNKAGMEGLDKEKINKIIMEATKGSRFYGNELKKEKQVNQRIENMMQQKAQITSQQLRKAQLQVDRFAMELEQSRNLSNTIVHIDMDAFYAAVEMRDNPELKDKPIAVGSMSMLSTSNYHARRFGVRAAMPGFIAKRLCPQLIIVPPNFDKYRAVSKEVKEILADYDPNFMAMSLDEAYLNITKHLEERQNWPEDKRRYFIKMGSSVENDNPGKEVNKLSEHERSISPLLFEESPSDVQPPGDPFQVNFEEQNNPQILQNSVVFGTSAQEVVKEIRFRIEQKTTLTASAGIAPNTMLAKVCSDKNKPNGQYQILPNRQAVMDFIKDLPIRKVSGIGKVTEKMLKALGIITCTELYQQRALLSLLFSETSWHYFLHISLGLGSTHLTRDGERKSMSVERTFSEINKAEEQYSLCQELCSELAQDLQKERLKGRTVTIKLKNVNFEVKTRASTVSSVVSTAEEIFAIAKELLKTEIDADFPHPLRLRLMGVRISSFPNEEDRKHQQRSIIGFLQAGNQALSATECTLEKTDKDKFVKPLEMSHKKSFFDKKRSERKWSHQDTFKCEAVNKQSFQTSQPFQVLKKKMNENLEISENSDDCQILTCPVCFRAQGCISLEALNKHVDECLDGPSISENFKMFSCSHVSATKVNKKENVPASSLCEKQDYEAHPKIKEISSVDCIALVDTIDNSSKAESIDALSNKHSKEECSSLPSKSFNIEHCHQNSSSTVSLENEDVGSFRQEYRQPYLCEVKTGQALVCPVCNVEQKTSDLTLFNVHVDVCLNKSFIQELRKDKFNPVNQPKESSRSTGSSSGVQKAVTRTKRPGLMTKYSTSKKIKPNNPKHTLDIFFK
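Kinetic fluorescence screen: compound preincubated 15 min RT with 10 nM enzyme; 50 nM substrate (final) initiates; reads at 0/10 min.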
Pol iota inh: DNA polymerase iota (human) inhibition; AID 588590; 390,000 tested, 1% active; Potency, µM (top dose mostly 115 µM), inactives show at the top dose activity, negative = inhibition, most hits filed as inhibitors; Pol iota fluorescent replication assay, 10 min; Q9UNA4
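Fluorescent replication assay read twice, at 0 min and 10 min after adding 50 nM (final) substrate. Enzyme (10 nM) and compounds were first incubated 15 min at room temperature; enzyme-free buffer wells were negative controls.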
POLB inh: blocks human DNA polymerase beta activity; Pol beta primer extension/strand displacement, fluorescence kinetic; Potency, µM (doses to about 114 µM), without a hit: top-dose activity change, negative = inhibition, hits mostly inhibitors; 340,000 tested, 1.3% active; AID 485314; note: % is set by controls: 0 for no effect and ±100 for the full control effect
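Pol beta (10 nM) was preincubated with compound for 15 min at room temperature. The reaction was then started with 50 nM substrate and read immediately and after a further 10 min at room temperature.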
* hit, by the source's call; ? = inconclusive; · = no result shown; ! = not confirmed by another sample; [ ] = dose if it differs, or a comment. Sampled rows, rich in hits. Any-hit rate of the full collection: about 2.4%. Calls come from the whole dose curve; as a rule, active = well fitted curve in the direction sought with a large enough effect; inconclusive = small, poorly fitted or top-dose-only effect, or another doubt; inactive = no such curve, though single readings can be large; an effect the other way counts as inactive or inconclusive. Potency is the fitted concentration of half-maximal effect.

SMILES | WRN helicase inh | FEN1 inh | Pol eta inh | Pol kappa inh | Pol iota inh | POLB inh
CCSc1cc(N2CCCC2)nc(-c2ccc(C)cc2)n1 | 0% | 89µM* | 4% | ? | ? | 0%
N#Cc1ccsc1NC(=O)CSc1nncs1 | -11% | -5% | 40µM* | -27% | ? | ·
NCCCC[C@H](N)C(=O)N[C@@H](CCCN=C(N)N)C(=O)N1CCC[C@H]1C(=O)N1CCC[C@H]1C(=O)NCC(=O)N[C@@H](Cc1ccccc1)C(=O)N[C@@H](CO)C(=O)N1CCC[C@H]1C(=O)N[C@@H](Cc1ccccc1)C(=O)O | · | · | · | 15%[60.1 µM] | · | ·
COC(=O)c1ccc(NS(=O)(=O)c2ccc3[nH]c4c(c3c2)CCCC4)cc1 | · | -6% | -9% | -20% | 19% | -6%
O=C(CCCCCCCC(=O)NNC(=O)Nc1ccccc1)NNC(=O)Nc1ccccc1 | -34% | 9% | -29% | -32% | ? | 32µM*
O=C1c2ccccc2NC(c2cccc(F)c2)N1Cc1ccco1 (configuration not stated) | -22% | -6% | -6% | -18% | 8% | 7.9µM*
Cc1ccc(O)c(/C=N/NC(=O)Cc2ccc(Cl)cc2)c1 | -13% | -3% | 6% | -8% | -6% | 25µM*
O=C(COc1ccc(F)cc1)OCc1cc(=O)n2nc(C3CC3)sc2n1 | · | 18% | 3% | -19% | 37% | 1%
CCOc1ccc(CCNC(=O)c2ccc3c(c2)c(C)c(C)n3Cc2ccccc2)cc1OCC | · | -6% | -18% | 0% | 20% | 1%
CCOc1cc(/C=C2/C(=N)N3OC(C)=CC3=NC2=O)ccc1OC(=O)c1ccco1 | -5% | 6% | -6% | -7%[60.1 µM] | -2% | -6%
COc1ccc2oc(C(=O)OCC(=O)NCCc3ccccc3)c(C)c2c1 | 8% | 0% | -13% | -15% | -14% | ·
Nc1ccc(N(CCO)CCO)cc1 | -30% | -23% | -20% | -41% | 2.8µM* | 18µM*
CCC(=O)N1CCc2cc(CNC(=O)c3ccccc3C)ccc21 | · | 7% | -10% | 0%[60.1 µM] | 39% | 11%
CCCCC(=NCCc1c(C)[nH]c2ccccc12)C1=C(O)CC(c2ccccc2)CC1=O (configuration not stated) | -6%[57.1 µM] | 4% | -10% | 4% | 20% | 2%
CCC(=O)NCCc1c[nH]c2ccccc12 | -3% | -10% | 2% | -12% | 8% | 27%
CC(=O)N/C(=C/c1ccccc1)c1ccncc1 | · | 15% | · | 3% | 28% | ·
CC1=NN(c2ccccc2C)C(=O)C1 | 1%[11.6 µM] | -11% | -14% | 4% | 3.2µM* | ·
CCOC(=O)C1CCN(c2cc3c(cc2NC(=O)c2ccc(OC)c(OC)c2)n(C)c(=O)n3C)CC1 | -15%[11.6 µM] | -20% | 50µM* | -8% | 30% | 61%
NC(=O)CC[C@@H]1NC(=O)[C@H](CO)NC(=O)c2cc([N+](=O)[O-])cc(I)c2NCCCC[C@@H](C(N)=O)NC(=O)[C@H](Cc2ccc(O)cc2)NC1=O | -14% | 13% | -20% | -21% | ? | 2%
CCOC(=O)c1ccc2c(c1)[C@@H]1C=CC[C@@H]1[C@H](c1cccc(OC)c1OC)N2 | · | -20% | -7% | -32% | ? | -12%
COC(=O)c1ccc(COc2ccc3c(C)c(C)c(=O)oc3c2)o1 | -6% | -20% | -15% | -6% | ? | 56µM*
Cc1ccc(NC(=O)c2cc(=O)n(Cc3ccccc3)c(=O)[nH]2)cc1C | -3% | 6% | -29% | 1% | ? | 40µM*
Cc1ccc(-c2n[nH]c3c2C(c2cccs2)N(c2ccc(Cl)cc2)C3=O)cc1 (configuration not stated) | · | 11% | -12% | 0% | 6% | 17%
O=C(Nc1ccc(Br)cc1)c1csc(-c2ccncc2)n1 | ? | 6% | 0% | 1% | 63% | 7%
CCCCNC(=O)CSc1nnc(Cc2ccc(Cl)c(Cl)c2)c(=O)[nH]1 | -7% | 2% | 12% | 89µM* | ? | -10%
SMILES | WRN helicase inh | FEN1 inh | Pol eta inh | Pol kappa inh | Pol iota inh | POLB inh
COc1cccc(/C=C/c2[nH]c(=O)[nH]c(=O)c2[N+](=O)[O-])c1O | -10%[11.6 µM] | -3% | 50µM* | -17% | 11µM* | 32%
Cn1c(SCC(=O)Nc2ccc(Br)cn2)nnc1C1CC1 | -1% | 11% | 79µM* | -42% | ? | ?
COc1ccc(NC(=O)c2cc(C)nc3ccccc23)cc1S(=O)(=O)N1CCOCC1 | -22% | -3% | 8% | -9% | 58% | ·
O=C(CCN1C(=O)/C(=C/c2ccccc2Cl)SC1=S)Nc1ccccc1C(=O)O | -14% | -13% | 79µM* | -10% | ? | ?
Cc1ccc(-c2cn3c(n2)sc2cc(C(=O)NC4CCCCC4)ccc23)cc1 | · | -2% | -2% | 0% | 14% | -4%
CC(C)S(=O)(=O)C1=NSC2=NC(=O)/C(=C\c3ccc(-c4ccccc4)o3)C(=N)N21 | ? | ? | 18µM* | ? | -12% | 79µM*
CCCCCCCCCCCCOCCOCCOCCOCCOCCOCCOCCOCCOCCO | · | · | · | -2%[19.4 µM] | · | ·
Cc1ccc(Cn2cc(C(=O)c3ccc4c(c3)OCO4)c(=O)c3cc(C)ccc32)cc1 | · | -16% | -10% | -9% | 32% | -8%
Cc1ccc(S(=O)(=O)N2[C@@H](c3ccc(Cl)cc3)C(C(=O)O)=CC[C@H]2c2ccc(Cl)c(Cl)c2)cc1 | -6%[11.6 µM] | ? | 89µM* | -16% | ? | ·
Cc1ccc(S(=O)(=O)N2CCN(C(=O)c3cccc(-n4cccc4)c3)CC2)cc1 | ? | -3% | 18µM* | 79µM* | 22µM* | ·
CCOc1cc(/C=C2\C(=O)N(CCc3ccc(OC)c(OC)c3)C(C)=C2C(=O)OC)ccc1O | 79µM* | -18% | -10% | -5% | 14% | 19%
Cn1nc(C(=O)Nc2ccc(F)c(Cl)c2)c2c1-c1ccccc1S(=O)(=O)C2 | · | 14% | -4% | -14% | -14% | 14%
N[C@@H](C(=O)O)c1ccc(O)c(C(=O)O)c1 | · | 50µM* | · | 1% | ? | ·
CC(/C=C/C=C(\C)C(=O)O[C@@H]1O[C@H](CO[C@@H]2O[C@H](CO)[C@@H](O)[C@H](O)[C@H]2O)[C@@H](O)[C@H](O)[C@H]1O)=C\C=C\C=C(C)\C=C\C=C(/C)C(=O)O[C@@H]1O[C@H](CO[C@@H]2O[C@H](CO)[C@@H](O)[C@H](O)[C@H]2O)[C@@H](O)[C@H](O)[C@H]1O | · | · | · | 21µM* | · | ·
COc1c(O)cc2c(c1O)C1OC(CO)C(O)C(O)C1OC2=O (configuration not stated) | 1% | -4% | -16% | -1% | 18% | ·
OC[C@@H]1O[C@](CO)(O[C@H]2O[C@H](CO)[C@@H](O)[C@H](O)[C@H]2O)[C@H](O)[C@H]1O | · | · | · | 1%[19.4 µM] | · | ·
COc1ccc(-c2noc(CC(=O)Nc3cc(OC)ccc3OC)n2)cc1 | · | -18% | -1% | -4% | 20% | 5%
CN(C)c1c(Br)cc(C=O)cc1Br | · | -4% | · | 3% | 9% | ·
O=C1/C(=C\c2ccco2)SC(=S)N1c1ccccc1 | -21% | -4% | ? | -25% | ? | 28µM*
Cc1cc(C)cc(NC2=C(N)C(=O)c3ccccc3C2=O)c1 | 21% | -14% | -8% | 5%[60.1 µM] | 7.9µM* | -7%
COc1ccc2oc(=O)c(C(=O)N3CCN(c4ccc(C)cc4)CC3)cc2c1 | · | 0% | -3% | 8% | 16% | 22%
